{"source": "PubChem BioAssay AID778", "about": "(Sanford-Burnham Center for Chemical Genomics, 2007)", "note": "About 20,000 (21%) of roughly 96,000 compounds were called active. These entries were drawn from the full list. Values without a mark were called inactive.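 How the source made its calls: active means CYP2C19 inhibition above a set limit at 5 µM in the primary screen (cut at about 50% in these data); inactive means the rest.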"}
{"target": "Cytochrome P450 2C19 (Homo sapiens) (UniProt P33261)", "sequence (P33261 whole entry, looked up)": "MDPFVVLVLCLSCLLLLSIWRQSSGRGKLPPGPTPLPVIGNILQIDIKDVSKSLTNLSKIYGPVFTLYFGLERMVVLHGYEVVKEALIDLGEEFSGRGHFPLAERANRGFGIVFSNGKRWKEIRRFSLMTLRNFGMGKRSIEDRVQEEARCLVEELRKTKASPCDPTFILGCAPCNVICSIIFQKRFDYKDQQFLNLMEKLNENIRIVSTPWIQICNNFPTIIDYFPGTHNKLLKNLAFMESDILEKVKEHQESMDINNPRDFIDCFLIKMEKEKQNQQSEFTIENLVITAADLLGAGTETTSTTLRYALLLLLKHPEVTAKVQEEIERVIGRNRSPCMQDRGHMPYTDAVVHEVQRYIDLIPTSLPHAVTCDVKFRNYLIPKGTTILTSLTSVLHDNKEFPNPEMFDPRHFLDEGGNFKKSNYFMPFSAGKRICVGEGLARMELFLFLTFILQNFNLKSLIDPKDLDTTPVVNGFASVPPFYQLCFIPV", "assay": "blockers of cytochrome P450 2C19 activity – biochemical, luminescence, ADME assay, primary screen (AID 778);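 further: plate controls were negative control wells for no effect and 2.5 mM tranylcypromine positive control for full effect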", "details": "CYP2C19 Supersomes, luciferin-H EGE luminescence, 30 min; at 5 µM; active compounds read high"}
{"compound": "COc1ccccc1NC(=O)C1=C(C)NC2=C(C(=O)CCC2)C1c1ccc(C)o1", "note": "(stereo not drawn)", "inhibition": "41.9%"}
{"compound": "CSc1nnc2c(n1)OC(c1ccsc1)N(C(C)=O)c1ccccc1-2", "note": "(stereo not drawn)", "inhibition": "5.9%"}
{"compound": "O=C1COc2ccc(NC(=O)N3CCN(c4ccc(F)cc4)CC3)cc2N1", "inhibition": "8%"}
{"compound": "NC(=O)C1(N2CCCCC2)CCN(C(=S)Nc2ccc(Cl)cc2)CC1", "inhibition": "70.7% (active)"}
{"compound": "CCOC(=O)N1CCN(C(=O)c2nn(-c3ccc(C)cc3)c(=O)c3c2c2ccccc2n3C)CC1", "inhibition": "-2.9%"}
{"compound": "Cc1nonc1OCCn1nnnc1N", "inhibition": "4%"}
{"compound": "CC(C)(CNCC(O)c1ccccc1)N1CCOCC1", "note": "(stereo not drawn)", "inhibition": "-1.1%"}
{"compound": "Cc1ccc(C(=O)NCC2CCCO2)o1", "note": "(stereo not drawn)", "inhibition": "-1.3%"}
{"compound": "CCCOc1ccccc1C1CC(=O)Nc2cc3c(cc21)OCO3", "note": "(stereo not drawn)", "inhibition": "99.3% (active)"}
{"compound": "O=C1c2oc3ccc(Br)cc3c(=O)c2C(c2cccc(F)c2)N1CCO", "note": "(stereo not drawn)", "inhibition": "40.4%"}
{"compound": "COCn1c(COc2ccccc2)nc2ccccc21", "inhibition": "51.4% (active)"}
{"compound": "C=CCN(C(=O)Nc1ccc2oc(C)nc2c1)c1ccccc1", "inhibition": "14.7%"}
{"compound": "CCOc1ccccc1Nc1nnc(SCc2ccc(C(=O)OC)o2)s1", "inhibition": "43%"}
{"compound": "Cc1cc(C)c2c(c1)cc(C)c1nnc(SCC(=O)Nc3cc(C)on3)n12", "inhibition": "12.6%"}
{"compound": "O=C(O)CCC(=O)Nc1ccc(N2CCOCC2)cc1", "inhibition": "-9%"}
{"compound": "Cc1ccccc1CSc1nnc(-c2ccccn2)n1N", "inhibition": "43.6%"}
{"compound": "O=C(OCN1C(=O)c2ccccc2C1=O)/C(=C\\c1ccco1)NC(=O)c1ccccc1", "inhibition": "17.6%"}
{"compound": "CN(C)/C=C1\\C=C(c2ccccc2)OC1=O", "inhibition": "-5.7%"}
{"compound": "COc1cccc(N(CC(=O)Nc2cccc(N(C)S(C)(=O)=O)c2)S(C)(=O)=O)c1", "inhibition": "35.8%"}
{"compound": "COC(=O)C1=CN(C)C=C(C(=O)OC)C1c1ccc(Cl)cc1Cl", "inhibition": "74.5% (active)"}
{"compound": "Cc1noc(C)c1COC(=O)Cn1c(C)nc2ccccc21", "inhibition": "17.3%"}
{"compound": "CCC(CC)C(=O)Nc1cccc(C(=O)N2CCCC2)c1", "inhibition": "15.4%"}
{"compound": "O=C(Cc1c(O)c2ccccc2[nH]c1=O)NCc1ccccc1", "inhibition": "4.1%"}
{"compound": "CCC(C)N1C(=O)S/C(=C/c2ccc(Sc3nc4ccccc4[nH]3)o2)C1=O", "note": "(stereo not drawn)", "inhibition": "43.3%"}
{"compound": "O=C(c1cccs1)N1CCCC(c2nc(-c3ccc(F)cc3)no2)C1", "note": "(stereo not drawn)", "inhibition": "64% (active)"}
{"compound": "COc1ccc(C2=NOC3(CC(=O)N(c4ccc(C)cc4)C3=O)C2)cc1", "note": "(stereo not drawn)", "inhibition": "-13.3%"}
{"compound": "Cc1cc(=O)[nH]c(SCc2cccc(F)c2)n1", "inhibition": "7%"}
{"compound": "COC(C)(C)[C@]12CC(O)(C(C)C)ON1[C@H]1CCCCC1N2O", "note": "(stereo partly drawn)", "inhibition": "7%"}
{"compound": "Cc1ccc(C)c(S(=O)(=O)N2CC(=O)Nc3ccccc32)c1", "inhibition": "32.8%"}
{"compound": "CC(=O)Nc1ccc(NC(=O)CSCc2cnn(-c3ccccc3)c2-n2cccc2)cc1", "inhibition": "92.4% (active)"}
{"compound": "O=[N+]([O-])c1ccc(N2CCN(S(=O)(=O)c3ccc4ccccc4c3)CC2)cc1NCc1ccco1", "inhibition": "19.1%"}
{"compound": "COc1ccc(S(=O)(=O)N2CCN(c3ncnc4c(-c5ccccc5)nsc34)CC2)cc1", "inhibition": "38.2%"}
{"compound": "NC(=S)c1ccc(C(N)=S)o1", "inhibition": "60.2% (active)"}
{"compound": "COc1ccccc1CNC(=O)Cn1cc2c(n1)CCCC2", "inhibition": "20.5%"}
{"compound": "CCCNC(=O)CN(Cc1ccccc1F)S(=O)(=O)c1ccc(C)cc1", "inhibition": "64.4% (active)"}
{"compound": "Cc1ccc(Cc2cnc(NC(=O)/C(C#N)=C/c3ccc(-c4cccc([N+](=O)[O-])c4)o3)s2)cc1", "inhibition": "-3.9%"}
{"compound": "Cc1nc2nc(C)c(CCC(=O)N3CCN(c4ccccc4)CC3)c(C)n2n1", "inhibition": "7.2%"}
{"compound": "Cc1cc(S(=O)(=O)NC2CCCCC2)ccc1OCC(=O)NCc1cccnc1", "inhibition": "20.8%"}
{"compound": "Cn1c(SCC(=O)C(C)(C)C)nnc1-c1ccccn1", "inhibition": "33.5%"}
{"compound": "O=C(CNS(=O)(=O)c1ccc(Br)s1)N1CCN(C(=O)c2ccco2)CC1", "inhibition": "26.7%"}
{"compound": "O=C(COc1ccc2c(C(F)(F)F)cc(=O)oc2c1)Nc1ccc2c(c1)OCCO2", "inhibition": "-8.9%"}
{"compound": "CN1CCCC(OC(=O)COc2ccc(Br)cc2)C1", "note": "(stereo not drawn)", "inhibition": "27%"}
{"compound": "CC1(C)CC(=O)C=C(NCCN2CCNCC2)C1", "inhibition": "-7.9%"}
{"compound": "CCC(=O)N(C)C(c1ccccc1Cl)c1nnnn1-c1c(C)cccc1C", "note": "(stereo not drawn)", "inhibition": "11.1%"}
{"compound": "CC12COC3(C(=O)Nc4ccc(Cl)cn4)CC1CCC32C", "note": "(stereo not drawn)", "inhibition": "16.5%"}
{"compound": "CCCCCN1CC(O)=C(c2nc(-c3ccc(Cl)cc3)cs2)C1=N", "inhibition": "7.1%"}
{"compound": "CCOC(=O)Nc1ccc(S(=O)(=O)N(C)C(C)C)cc1", "inhibition": "19.6%"}
{"compound": "CN(C)CCNC(=O)C(C(=O)c1ccccc1)n1ccccc1=O", "note": "(stereo not drawn)", "inhibition": "-10.3%"}
{"compound": "CC(C)CNC(=O)c1cc(-c2ccc(Br)cc2)on1", "inhibition": "-6.3%"}
{"compound": "O=C(COc1ccc(Br)cc1F)NC1CCN(Cc2ccccc2)CC1", "inhibition": "22.6%"}
{"compound": "COC(=O)c1[nH]c2ccc(Br)cc2c1NC(=O)Oc1ccccc1", "inhibition": "7.3%"}
{"compound": "CC(Oc1ccc(Cl)cc1)C(=O)OCC(=O)Nc1ncc(Cl)cc1Cl", "note": "(stereo not drawn)", "inhibition": "24.2%"}
{"compound": "C=CCNC(=S)NNc1ncnc2sc3c(c12)CC(C)(C)OC3", "inhibition": "17.9%"}
{"compound": "CC(C)C(=O)Nc1ccc2c(c1)oc1ccccc12", "inhibition": "13.2%"}
{"compound": "Cc1cc(C)nc(SCc2nnc(SCC(=O)OC3CCCCC3)o2)n1", "inhibition": "32.2%"}
{"compound": "Brc1cnc(N2CCCC2)nc1N1CCCCC1", "inhibition": "1.7%"}
{"compound": "O=C(/C=C/c1ccc(Cl)cc1Cl)NCc1ccco1", "inhibition": "31.8%"}
{"compound": "CCC(=O)NC(Nc1cc(C)ccn1)(C(F)(F)F)C(F)(F)F", "inhibition": "14.8%"}
{"compound": "c1n[nH]c(NCc2ccc3c(c2)OCO3)n1", "inhibition": "-7.6%"}
{"compound": "O=C(c1ccc(F)cc1)c1c[nH]c(C(=O)NCc2cccnc2)c1", "inhibition": "65.3% (active)"}
{"compound": "CCOC(=O)c1ccc(NC(=O)CSc2ncccn2)cc1", "inhibition": "26.9%"}
{"compound": "COc1ccc(OCCCON2C(=O)c3ccccc3C2=O)cc1", "inhibition": "26.4%"}
{"compound": "COCCCNC(NC(=O)c1ccc(C)cc1)C(Cl)(Cl)Cl", "note": "(stereo not drawn)", "inhibition": "24.3%"}
{"compound": "CC1(C)Oc2ccc3ccc(=O)oc3c2/C(=C/NCCO)C1=O", "inhibition": "-7.3%"}
{"compound": "COC(=O)COc1ccc(S(=O)(=O)Nc2ccc(NC(C)=O)cc2)cc1", "inhibition": "69.1% (active)"}
{"compound": "Cc1ccccc1CN1CCN(C(=O)c2cccc(F)c2)CC1", "inhibition": "98.4% (active)"}
{"compound": "CCOC(=O)CNC(=O)CN1C(=O)CCSc2ccccc21", "inhibition": "44.3%"}
{"compound": "CC(c1ccccn1)N(CCN(C)C)C(=S)Nc1ccccc1F", "note": "(stereo not drawn)", "inhibition": "13.7%"}
{"compound": "CC(C)(C)c1ccc(OC2=CS(=O)(=O)c3ccccc32)cc1", "inhibition": "65.2% (active)"}
{"compound": "CCCCn1nc(C(=O)N2CCc3ccccc32)c2ccccc2c1=O", "inhibition": "69.6% (active)"}
{"compound": "COc1cccc(-n2c(SCC(=O)NC3CCCCC3)nc3n[nH]c(C)c3c2=N)c1", "inhibition": "50.9% (active)"}
{"compound": "CC(C)C(=O)N1CCN(c2nc(-c3ccccc3)c3c(c2C#N)CC(C)(C)OC3)CC1", "inhibition": "95.4% (active)"}
{"compound": "COC(=O)Cc1cc(=O)n(-c2nc3ccccc3s2)[nH]1", "inhibition": "13.8%"}
{"compound": "Cc1ccc(S(=O)(=O)N2CCOCC2)cc1C(=O)NCc1ccc(F)cc1", "inhibition": "15.3%"}
{"compound": "O=C(Cc1ccc(F)cc1)NC1CCCC1", "inhibition": "43.4%"}
{"compound": "O=C(Nc1nnc(SCc2c(Cl)cccc2Cl)s1)C1CCCO1", "note": "(stereo not drawn)", "inhibition": "9.6%"}
{"compound": "C[C@H](NC(=O)OC(C)(C)C)c1nnc(SCC(=O)Nc2ccc(Br)cc2)o1", "inhibition": "62.5% (active)"}
{"compound": "CSc1nc(N)c(C#N)c(-c2ccccc2Cl)c1C#N", "inhibition": "-13.6%"}
{"compound": "COc1ccccc1-n1cnc2cc(C(=O)NCC3CCCO3)ccc21", "note": "(stereo not drawn)", "inhibition": "13.8%"}
{"compound": "O=C(O)CCN1C(=O)CC2(CCCCC2)C1=O", "inhibition": "-6.7%"}
{"compound": "O=C(Cc1c(F)cccc1Cl)N1CCN(C(=O)c2ccco2)CC1", "inhibition": "11.2%"}
{"compound": "Cc1ccc(NC(=O)CSc2nnc(-c3cnccn3)n2Cc2ccco2)cc1C", "inhibition": "5.5%"}
{"compound": "COc1ccc(N2C(=O)c3cccc4cccc(c34)C2=O)nn1", "inhibition": "-8.5%"}
{"compound": "CCOC(=O)c1ccccc1NC(=O)CC1Nc2ccccc2NC1=O", "note": "(stereo not drawn)", "inhibition": "8.5%"}
{"compound": "Cn1c(C(=O)NCCc2ccsc2)cc2c(=O)n(C)c3ccccc3c21", "inhibition": "11.7%"}
{"compound": "CCOC(=O)c1c(-c2ccc(C)cc2C)csc1NC(=O)CSc1nnnn1C", "inhibition": "27.2%"}
{"compound": "Cc1cc(C)c(C#N)c(SCc2ccccc2C(=O)O)n1", "inhibition": "-6%"}
{"compound": "O=C(/C=C/NNC(=O)c1cccc(Br)c1)c1ccccc1", "inhibition": "76.7% (active)"}
{"compound": "CCc1ccc(NC(=O)CS(=O)CC(=O)NCCCc2ccccc2)cc1", "note": "(stereo not drawn)", "inhibition": "2.7%"}
{"compound": "O=C(N/N=C\\c1ccc(-c2ccc(Cl)c(Cl)c2)o1)C(=O)N1CCCC1", "inhibition": "16.3%"}
{"compound": "Cn1c2ccccc2c2c(C(=O)N3CCN(c4ccc(F)cc4)CC3)cn(C3CCCC3)c(=O)c21", "inhibition": "85.8% (active)"}
{"compound": "Cc1cnc(NC(=O)C2CCCC2)s1", "inhibition": "17.5%"}
{"compound": "Cc1cc(-c2ccccc2)n2nc(C)c(-c3ccccc3)c2n1", "inhibition": "30.7%"}
{"compound": "CC1(C)Cc2ccccc2-c2nnc(-c3cccc(O)c3)n21", "inhibition": "-16.2%"}
{"compound": "CC1CCC(NC(=O)c2ccc(N3CCCC3=O)cc2)CC1", "note": "(stereo not drawn)", "inhibition": "-0.4%"}
{"compound": "CCOc1[nH]n(-c2ccc(Cl)cc2)c(=O)c1C=Nc1ccc(O)cc1", "inhibition": "13.5%"}
{"compound": "COc1ccc(OCCCC(=O)Oc2ccc(OC)cc2)cc1", "inhibition": "6.3%"}
{"compound": "CCC(C)c1ccc(O)c(/C=N/O)c1", "note": "(stereo not drawn)", "inhibition": "-21.8%"}
